Consider three compounds from the supplement of paper PMC12282887.

± gives the standard deviation of the averaged measurements.

The assay deals with E. coli BW25113 marRABp lux reporter. As to the kind of experiment: promoter activity interaction Z-score (Lux/OD deviation from empty-vector control); higher = stronger promoter induction by the compound. As to the method: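 E. coli BW25113 (wild type or ΔmarA/ΔsoxS/Δrob) carrying pTU175 luxCDABE promoter reporters was grown in LB in 384-well plates at 37°C with each of 94 compounds at 4 two-fold concentrations, in biological duplicates. Luminescence and OD600 were read every 30 min for 12 h and integrated as AUC over 8 h (0-8 h WT, 1-9 h mutants). Lux AUC was divided by OD AUC; the interaction score is the residual of a Huber robust fit of each promoter against the empty-vector control, then Z-transformed per promoter.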

For the compound `Cc1onc(-c2ccccc2)c1C(=O)N[C@@H]1C(=O)N2[C@@H]1SC(C)(C)[C@@H]2C(=O)O` [Oxacillin], the “promoter activity interaction Z-score” value is -0.0416 ± 0.14 (0.53 µg/ml, genetic background: wild type); -0.145 ± 0.48 (0.53 µg/ml, genetic background: ΔmarA); -0.0895 ± 0.14 (0.53 µg/ml, genetic background: Δrob); 0.143 ± 0.032 (0.53 µg/ml, genetic background: ΔsoxS); 0.221 ± 0.0058 (1.1 µg/ml, genetic background: wild type); 0.189 ± 0.3 (1.1 µg/ml, genetic background: ΔmarA). The “promoter activity interaction Z-score” value is, setting by setting: (1.1 µg/ml, genetic background: Δrob) 0.0302 ± 0.28; (1.1 µg/ml, genetic background: ΔsoxS) 0.214 ± 0.17; (2.1 µg/ml, genetic background: wild type) -0.151 ± 0.12; (2.1 µg/ml, genetic background: ΔmarA) -0.0728 ± 0.16; (2.1 µg/ml, genetic background: Δrob) 0.0223 ± 0.02; (2.1 µg/ml, genetic background: ΔsoxS) 0.133 ± 0.06. Besides, the “promoter activity interaction Z-score” value runs as follows: (4.2 µg/ml, genetic background: wild type) 0.0879 ± 0.03; (4.2 µg/ml, genetic background: ΔmarA) 0.194 ± 0.076; (4.2 µg/ml, genetic background: Δrob) -0.03 ± 0.043; (4.2 µg/ml, genetic background: ΔsoxS) 0.211 ± 0.2.
Regarding `C/C=C/C/C=C/CCC(=O)[C@H]1O[C@H]1C(N)=O` [Cerulenin], the “promoter activity interaction Z-score” value reads like this: (1.3 µg/ml, genetic background: wild type) -0.429 ± 0.45; (1.3 µg/ml, genetic background: ΔmarA) -0.469 ± 0.27; (1.3 µg/ml, genetic background: Δrob) -0.456 ± 0.13; (1.3 µg/ml, genetic background: ΔsoxS) -0.416 ± 0.089; (2.5 µg/ml, genetic background: wild type) -0.654 ± 0.29; (2.5 µg/ml, genetic background: ΔmarA) -0.403 ± 0.076. Further, the “promoter activity interaction Z-score” value (2.5 µg/ml, genetic background: Δrob) is -0.662 ± 0.091; the “promoter activity interaction Z-score” value (2.5 µg/ml, genetic background: ΔsoxS) was -0.444 ± 0.12; the “promoter activity interaction Z-score” value (5 µg/ml, genetic background: wild type) is -0.892 ± 0.19; the “promoter activity interaction Z-score” value (5 µg/ml, genetic background: ΔmarA) is -0.779 ± 0.41; the “promoter activity interaction Z-score” value (5 µg/ml, genetic background: Δrob) is -0.818 ± 0.011; the “promoter activity interaction Z-score” value (5 µg/ml, genetic background: ΔsoxS) is -0.796 ± 0.034. Also, the “promoter activity interaction Z-score” value was -0.948 ± 0.37 (10 µg/ml, genetic background: wild type); -0.377 ± 0.77 (10 µg/ml, genetic background: ΔmarA); -1.01 ± 0.028 (10 µg/ml, genetic background: Δrob); -0.994 ± 0.11 (10 µg/ml, genetic background: ΔsoxS).
In the case of `NC[C@H](O)c1ccc(O)c(O)c1` [Noradrenalin], the “promoter activity interaction Z-score” value runs as follows: (20 µg/ml, genetic background: wild type) 0.189 ± 0.16; (20 µg/ml, genetic background: ΔmarA) 0.444 ± 0.053; (20 µg/ml, genetic background: Δrob) 0.108 ± 0.12; (20 µg/ml, genetic background: ΔsoxS) 0.239 ± 0.13; (39.9 µg/ml, genetic background: wild type) 0.0664 ± 0.085; (39.9 µg/ml, genetic background: ΔmarA) 0.371 ± 0.24. Also, the “promoter activity interaction Z-score” value was 0.256 ± 0.08 (39.9 µg/ml, genetic background: Δrob); 0.078 ± 0.037 (39.9 µg/ml, genetic background: ΔsoxS); 0.253 ± 0.15 (79.8 µg/ml, genetic background: wild type); -0.0312 ± 0.044 (79.8 µg/ml, genetic background: ΔmarA); -0.0145 ± 0.019 (79.8 µg/ml, genetic background: Δrob); 0.36 ± 0.27 (79.8 µg/ml, genetic background: ΔsoxS). The “promoter activity interaction Z-score” value (159.6 µg/ml, genetic background: wild type) came to 0.17 ± 0.12; the “promoter activity interaction Z-score” value (159.6 µg/ml, genetic background: ΔmarA) is -0.0497 ± 0.011; the “promoter activity interaction Z-score” value (159.6 µg/ml, genetic background: Δrob) came out at 0.0596 ± 0.2; the “promoter activity interaction Z-score” value (159.6 µg/ml, genetic background: ΔsoxS) was determined as 0.217 ± 0.22.
